# According to ChEMBL document CHEMBL3988442, “University of Dundee, Small-Polar-MMV Screening Library” (2021):
# The whole screen tested about 69,000 compounds, of which about 1,000 (1.4%) showed an effect of 50% or more. What follows is part of a selection rich in strong results, with near analogues and random picks from the rest.
# Tested on: Leishmania donovani
# Assay: Leishmania intramacrophage assay
# Type: functional, organism-based
# Parameters: scale not given: in the data most compounds retested in dose-response had high values
compound,measurement,setting,value
CC(C)CNC(=O)C(C)N1CCN(C2CCN(C(C)C)CC2)CC1 (stereo unspecified),Percent Effect,"30.3 µM, […]",19.26%
CCC(=O)N1CCC(c2nc(C)c3c(n2)N(C)CCC3)CC1,Percent Effect,"30.3 µM, […]",31.8%
CCN(CC)C(=O)CN1CCCC(c2nc(C)c3c(n2)N(C)CCC3)C1 (stereo unspecified),Percent Effect,"30.3 µM, […]",94.66%
CCN(CC)C(=O)CN1CCC(c2nc(C)c3c(n2)N(C)CCC3)CC1,Percent Effect,"30.3 µM, […]",-13.08%
CS(=O)(=O)NCC1CCCN(C(=O)Nc2cccnc2N2CCCC2)C1 (stereo unspecified),Percent Effect,"30 µM, 30.03 µM",4.026%
CS(=O)(=O)NC1CCCN(C(=O)Nc2cccnc2N2CCCC2)C1 (stereo unspecified),Percent Effect,"30.3 µM, […]",64.13%
CS(=O)(=O)NC1CCCN(C(=O)Nc2cccnc2)C1 (stereo unspecified),Percent Effect,30 µM,-4.572%
CCOCc1cncc2c1CCN(C(=O)c1cscn1)C2.O=C(O)C(F)(F)F,Percent Effect,"30.3 µM, […]",5.62%
Cc1ccc(C(=O)NC2CCN(C(C)C)C2)c(=O)[nH]1 (stereo unspecified),Percent Effect,"30.3 µM, […]",39.11%
Cc1ccc(C(=O)NC2CCN(S(C)(=O)=O)CC2)c(=O)[nH]1,Percent Effect,"30.3 µM, […]",59.71%
Cc1ccc(C(=O)NC2CCCN(S(C)(=O)=O)C2)c(=O)[nH]1 (stereo unspecified),Percent Effect,"30.3 µM, […]",4.219%
CNC(=O)C1CN(c2cc(C)ncn2)CCN1Cc1ccccc1 (stereo unspecified),Percent Effect,"30.3 µM, […]",-5.457%
CCOC(=O)N1CCN(C(=O)c2cc(-c3ccc(C)cc3)on2)CC1,Percent Effect,"30.3 µM, […]",67.95%
CCOC(=O)N1CCN(C(=O)c2cc(-c3ccccc3F)on2)CC1,Percent Effect,"30.3 µM, […]",-28.98%
CCOC(=O)N1CCN(C(=O)c2cc(-c3ccc(Cl)cc3Cl)on2)CC1,Percent Effect,"30.3 µM, […]",18.25%
Cn1cc(C(=O)N2CC[C@@H]3[C@@H]2CCN3c2ncc(F)cn2)cn1.O=C(O)C(F)(F)F,Percent Effect,"30.3 µM, […]",4.387%
Cc1ccsc1CNC(=O)c1ccc(N2CCOC2=O)cc1,Percent Effect,"30.3 µM, […]",-0.1452%
COc1cccc(COC(C)C(=O)N(C)Cc2nnc3n2CCC3)c1 (stereo unspecified),Percent Effect,"30.3 µM, […]",-15.17%
Cc1cc(C(=O)NC(COCC(C)C)c2ccco2)no1 (stereo unspecified),Percent Effect,"30.3 µM, […]",10.39%
CCNc1ncc(CN(CCN(C)C)Cc2ccc(C)s2)cn1,Percent Effect,"30.3 µM, […]",7.089%
COc1ncc(CN(CCN(C)C)Cc2ccc(C)s2)cn1,Percent Effect,"30.3 µM, […]",1.942%
CCc1ccc(CN(CCN(C)C)Cc2ccc(C)s2)nc1,Percent Effect,"30.3 µM, […]",60.62%
CN(C)C(=O)COCC1CN(Cc2ccoc2)Cc2ncn(C)c21.O=C(O)C(F)(F)F.O=C(O)C(F)(F)F (stereo unspecified),Percent Effect,"30.3 µM, […]",13.81%
O=C(NCC(F)(F)C(F)F)c1ccncc1,Percent Effect,"30.3 µM, […]",-13.6%
O=C(NCC(F)(F)F)c1ccncc1,Percent Effect,"30.3 µM, […]",80.67%
O=C(NCC(F)(F)C(F)F)c1cccnc1,Percent Effect,"30.3 µM, […]",3.821%
CCC(C)N(Cc1cccnc1)Cc1ccc2c(c1)OCCO2 (stereo unspecified),Percent Effect,"30.3 µM, […]",27.15%
CCC(C)N(Cc1cccnc1)Cc1cc2c(cc1OC)OCO2 (stereo unspecified),Percent Effect,"30.3 µM, […]",16.2%
CCC(C)N(Cc1cccnc1)Cc1cc2c(cc1Cl)OCO2 (stereo unspecified),Percent Effect,"30.3 µM, […]",69.06%
CC(C)CN1C(=O)CC(N2CCN(c3ccc(F)cc3)CC2)C1=O (stereo unspecified),Percent Effect,"30.3 µM, […]",-25.93%
CC(C)NC(=O)c1nc(Cn2c(C(F)(F)F)nc3ccccc32)no1,Percent Effect,"30.3 µM, […]",55.95%
CC(C)NC(=O)c1nc(Cn2c(C(F)F)nc3ccccc32)no1,Percent Effect,"30.3 µM, […]",-22.55%
O=C(NC1CC1)c1nc(Cn2c(C(F)F)nc3ccccc32)no1,Percent Effect,"30.3 µM, […]",-15.36%
CCc1nnc2n1CCN(CC(O)c1ccc3c(c1)OCCO3)C2 (stereo unspecified),Percent Effect,30 µM,-7.197%
CC(C)(C)OC(=O)N1CCN(S(=O)(=O)CCCC#N)C2(CCCCC2)C1,Percent Effect,"30.3 µM, […]",52.1%
CN(C)S(=O)(=O)N1CCN(C(=O)OC(C)(C)C)CC12CCCCC2,Percent Effect,"30.3 µM, […]",5.768%
CC(C)(C)OC(=O)N1CCN(S(C)(=O)=O)C2(CCCCC2)C1,Percent Effect,"30.3 µM, […]",27.8%
CN1CCN(CC2(O)CCCN(S(=O)(=O)c3cn[nH]c3)CC2)CC1 (stereo unspecified),Percent Effect,"30.3 µM, […]",4.995%
Cc1ccc(CN2CCN(Cc3nccn3C)[C@H]3CS(=O)(=O)C[C@H]32)o1,Percent Effect,"30.3 µM, […]",16.96%
Cn1cc(N2Cc3nc(N4CCOCC4)ncc3C2=O)cn1,Percent Effect,"30.3 µM, […]",59.37%
CC(C)n1cc(N2Cc3nc(N4CCOCC4)ncc3C2=O)cn1,Percent Effect,"30.3 µM, […]",32.93%
CCn1cc(N2Cc3nc(N4CCOCC4)ncc3C2=O)cn1,Percent Effect,"30 µM, 30.03 µM",-6.754%
CN(C)Cc1ccc(C(N)=O)cc1NC(=O)c1cccc(C#N)c1,Percent Effect,"30.3 µM, […]",0.5381%
CC(=O)N1CCC(Cc2cccc(-c3ccnn3C)n2)CC1,Percent Effect,"30.3 µM, […]",7.143%
CN(CCNC(=O)Nc1cnn(C)c1)Cc1ccc(F)cc1,Percent Effect,"30.3 µM, […]",-44.73%
CN(CCNC(=O)Nc1ccn(C)n1)Cc1ccc(F)cc1,Percent Effect,"30.3 µM, […]",-20.54%
CN(CCNC(=O)Nc1nccs1)Cc1ccc(F)cc1,Percent Effect,"30.3 µM, […]",53.32%
CCSCc1cccc(NC2CCN(C)C2=O)c1 (stereo unspecified),Percent Effect,"30.3 µM, […]",-1.156%
COCCCN(C)c1cc(C(F)(F)F)nc(-c2cccnc2)n1,Percent Effect,"30.3 µM, […]",1.301%
Cl.c1ccc(-c2ccc(C3CNCCO3)nc2)cc1 (stereo unspecified),Percent Effect,"30 µM, 30.03 µM",21.61%
CCNC(=O)N(Cc1ccoc1)C1CCCCC1,Percent Effect,"30.3 µM, […]",-8.85%
COc1cc(CSc2nnc(N)n2C2CC2)ccc1SC,Percent Effect,"30.3 µM, […]",3.668%
CC(C)(C)c1ncc(C(=O)N2CCC(N3CCSCC3)CC2)c(O)n1,Percent Effect,"30.3 µM, […]",-1.593%
NC(=O)C(CNC(=O)Cc1ccsc1)Cc1ccc(F)cc1 (stereo unspecified),Percent Effect,"30.3 µM, […]",32.76%
NC(=O)C(CNC(=O)Cc1ccc(F)cc1)Cc1ccc(F)cc1 (stereo unspecified),Percent Effect,"30 µM, 30.03 µM",16.98%
Cc1ccc(CC(=O)NCC(Cc2ccc(F)cc2)C(N)=O)cn1 (stereo unspecified),Percent Effect,"30.3 µM, […]",53.64%
CSc1ncnc(NCc2cccs2)c1C#N,Percent Effect,"30.3 µM, […]",10.2%
COCCCN1Cc2cccc(NC(=O)c3ccccc3C)c2C1,Percent Effect,"30.3 µM, […]",-0.887%
O=C(NCc1ccco1)[C@H]1CC[C@@H]2[C@@H](CCN2Cc2nccs2)O1.O=C(O)C(F)(F)F,Percent Effect,"30.3 µM, […]",-4.08%
COCC[C@]1(O)CCN(Cc2nc(C(C)C)cs2)C[C@H]1C,Percent Effect,"30.3 µM, […]",-0.9404%
COCCn1ccnc1CN(Cc1ccccn1)Cc1sccc1C,Percent Effect,"30.3 µM, […]",60.02%
COCCN(Cc1ccccn1)Cc1sccc1C,Percent Effect,"30.3 µM, […]",0.646%
COCCN(Cc1sccc1C)Cc1nccn1CCOC,Percent Effect,"30.3 µM, […]",16.06%
CC(C)(C)CC(=O)Nc1cnn(-c2ccccc2S(C)(=O)=O)c1,Percent Effect,"30.3 µM, […]",13.51%
CS(=O)(=O)c1ccccc1-n1cc(NC(=O)CC2C=CCC2)cn1 (stereo unspecified),Percent Effect,"30.3 µM, […]",4.466%
CN(CC(=O)Nc1cnn(-c2ccccc2S(C)(=O)=O)c1)C1CC1,Percent Effect,"30.3 µM, […]",52.47%
